Shown are actives, neighbours in structure and some others; about 4% of the full set was active somewhere.
TWEAK-Fn14 inh – TWEAK-Fn14 signaling inhibition. TWEAK-stimulated Fn14 reporter cells, luciferase luminescence, 8 h. inhibition, % at 10 µM. 360,000 tested, 2% active. AID 1159606; in the data active means inhibition above about 50%
CF NFkB inh – cystic fibrosis NF-kB activation inhibition. 360,000 tested, 0.86% active. inhibition, % at 5 µM. KKLEB NF-kB-GFP reporter, PAF-induced, GFP fluorescence overnight. AID 588850;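 active means at least 50% inhibition at 5 µM, scaled per plate between neutral and stimulator controls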;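 further: PAF is a Pseudomonas aeruginosa culture filtrate used as stimulus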
KKLEB cytotox – reduces viability of KKLEB cystic fibrosis airway cells | KKLEB CF airway cells viability, ATPlite luminescence, overnight; hits give low values; cells stimulated with P. aeruginosa culture filtrate | activity change (cytotoxicity), % at 5 µM | 360,000 tested, 0.36% active;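 active means corrected activity change at or below -50% at 5 µM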
TROY NFkB inh – blocks TROY-dependent signaling in reporter cells; 360,000 tested, 0.98% active; inhibition, % at 10 µM; AID 1347056; Q293 LMP1-TROYcd NF-kB luciferase reporter, 4 h;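 active means compounds whose plate-normalised and pattern-corrected inhibition of the luciferase reporter signal at the single screening dose is 50% or more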
HIF-2a inh – HIF-2a inhibition. 786-0 RCC cells HIF-2a reporter, luciferase luminescence, overnight. inhibition, % at 18.8 µM. 360,000 tested, 0.72% active. AID 624352;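 active means inhibition of the luminescence signal of 40% or more relative to plate controls, in a single-dose primary screen at 18.75 µM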
Peg3 promoter – Peg3 promoter activity inhibition. inhibition, % at 20 µM. HeLa PEG-Prom luciferase reporter, luminescence, overnight. 360,000 tested, 1.7% active;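 active means inhibition of at least 50% at 20 µM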
Each line names hits and unclear results; the compound was inactive in the other large screens.

CCOC(=O)c1sc(N(Cc2ccccc2)C(=O)CCl)nc1C	CF NFkB inh 65.1, Peg3 promoter 63.2
CCN1CCN(c2ncc3c(n2)CC(c2cc(OC)c(OC)c(OC)c2)CC3=O)CC1 (configuration not stated)	none
c1ccc(-c2cc(-c3cc(-c4ccccc4)on3)no2)cc1	none
Clc1cccc(CNc2nc(-c3cccnc3)nc3ccccc23)c1	none
O=C(O)c1cccc(-c2csc(C(O)c3ccc(F)cc3)n2)c1 (configuration not stated)	none
Cc1ccc2nc(-c3ccc(NC(=O)CSc4nc(N)cc(=O)[nH]4)cc3)sc2c1	none
C[n+]1c2n(c3ccccc31)N=C(c1cc(C(C)(C)C)c(O)c(C(C)(C)C)c1)CS2	TWEAK-Fn14 inh 88, TROY NFkB inh 57, Peg3 promoter 86
Cc1ccc(N(CC(=O)N2CCCCCC2)S(=O)(=O)c2ccccc2)cc1	none
O=C(N/N=C1\CCc2ccccc21)c1ccccc1Cl	none
CC1(C)CCC(=O)N2CC[C@H]3C[C@H](OC(=O)Nc4ccc5c(c4)OCO5)C[C@@H]1[C@H]32	none
CCCCNS(=O)(=O)c1ccc2nc(-c3cccnc3)cc(C(=O)NC(C)CC)c2c1 (configuration not stated)	none
CN(Cc1ccccc1F)c1ncnc2sccc12	TWEAK-Fn14 inh 51
C=CCn1c(C)cc(C2=NNC(=NC(C)(C)C)SC2)c1C	TWEAK-Fn14 inh 83, HIF-2a inh 49
Cc1cc(C)n(S(=O)(=O)c2ccc(F)cc2)n1	TWEAK-Fn14 inh 73
Cc1cc(Sc2nnc(/N=C/N(C)C)s2)c2ccccc2n1	TWEAK-Fn14 inh 81.0, CF NFkB inh 58.6
CC1CC(C)CN(C(=O)CCS(=O)(=O)c2ccc3c(c2)NC(=O)CS3)C1 (configuration not stated)	none
Cn1c(/C(C#N)=C/c2ccc(-c3ccc(S(N)(=O)=O)cc3)o2)nc2ccccc21	Peg3 promoter 72
CCCCCCCCCn1c2c(c(=N)c3c1CCC3)CCCC2	TWEAK-Fn14 inh 57, KKLEB cytotox -56, TROY NFkB inh 51, Peg3 promoter 104
Brc1ccc(C2=Nn3c(nnc3-c3n[nH]c4c3CCC4)SC2)cc1	TWEAK-Fn14 inh 60
Cc1c(/C=N/NC(=O)c2cccnc2)c2ccccc2n1Cc1ccccc1	TWEAK-Fn14 inh 56
CCOCCCNC(=O)c1[nH]c(C)c(C(C)=O)c1C	none
O=C(Nc1nnc(-c2ccc3c(c2)CCCC3)o1)c1c(F)cccc1F	TWEAK-Fn14 inh 53
O=C(O)c1cc(-c2ccc(-c3c(-c4ccc5c(c4)OCO5)noc3-c3ccsc3)cc2)nc2ccccc12	TWEAK-Fn14 inh 56.7
C#CCN(C[C@@H]1[C@@H](OC(=O)NCc2ccccc2F)[C@@H](OC(=O)NCc2ccccc2F)CN(C(=O)OC(C)C)N1C(=O)OC(C)C)S(=O)(=O)c1ccc(C)cc1	none
CC1=NCC(C)c2c1[nH]c1ccccc21 (configuration not stated)	TROY NFkB inh 75.0
COc1ccc(CN(C)CCCn2ccc(N)nc2=O)cc1OC	none
CC(C)C[C@H]1CNC(=S)N1CC1CCCN1C[C@H](CC(C)C)N1C[C@H](Cc2ccc(O)cc2)N(CC2CCCCCC2)C1=S (some centres not stated)	Peg3 promoter 87
CS(=O)(=O)c1sc(C(=O)NC(=O)Nc2cccc(C(F)(F)F)c2)c2c1C=CCC2	none
COc1cc(NC(=O)c2cccc3c(-c4cnn(C)c4)coc23)cc(OC)c1OC	Peg3 promoter 78
COC(=O)CSc1ccc2nnc(-c3ccc(OC)c(OC)c3)n2n1	none
CC1(C)CC(NC(=O)Nc2ccc([N+](=O)[O-])cc2)CC(C)(C)N1	none
COC(=O)c1ccc(C(=O)OC)c(NC(=O)CN2CCN(c3ccccc3OC)CC2)c1	Peg3 promoter 51.7
C(=N\Nc1nc2ccccc2[nH]1)/c1ccncc1	TROY NFkB inh 58.8

Assay outcomes from PubChem BioAssay.
